Consider seven compounds from PubChem BioAssay (EPA / NIEHS).

Results filed as inconclusive are left out. Calls of active or inactive are those of the source. How the source made its calls, unless noted: active means hit-call score of the fitted dose curve at least 0.9, where 1 is the maximum; inactive means score below 0.9.

Assay [1] deals with human Vitamin D Receptor (VDR), VDR (gene 7421) (UniProt P11473). Description: ATG_VDR_TRANS: Attagene TRANS-FACTORIAL HepG2 Assay for human Vitamin D Receptor (VDR) (AID 2283022; active means hit-call score of the fitted dose curve at least 0.9, where 1 is the maximum). The essentials: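 HepG2 cells were transiently transfected with GAL4-UAS reporter units and a chimeric VDR-Gal4 construct, then dosed for 24 hours. Reporter mRNA was quantified by RT-PCR, fluorescent labeling, HpaI digestion and capillary electrophoresis; gain of signal analysed vs DMSO.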

The nature of assay [2]: BSK_3C_SRB: Viability Assessment in the BioMAP Diversity Plus: 3C Assay (AID 2283023).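 Further: fitted both ways against DMSO so a hit may be signal rise or drop.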 The conditions noted are these: primary human endothelial cells (HUVEC). The essentials:
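Human umbilical vein endothelial cells in the 3C system, treated 24 h. Total protein measured by 0.1% sulforhodamine B staining after 10% TCA fixation, read at 560 nm; bidirectional fit versus DMSO.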

Read-out in assay [3]: Matrix Metallopeptidase 1 (MMP1), MMP1 (gene 4312)
Description: BSK_BE3C_MMP1: BioMAP Diversity Plus: BE3C Assay for Matrix Metallopeptidase 1 (MMP1) Biomarker Activity (AID 2283024). The following applies: primary human bronchial epithelial cells; actives raise or lower the signal. The procedure, abridged: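 Dose cells, wait 24 h, run MMP1 ELISA; cells are human bronchial epithelial primaries. Both increases and decreases relative to DMSO counted.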

A short description of assay [4]: BSK_3C_Vis: BioMAP Diversity Plus: 3C Assay for Morphology Visualization (AID 2283025).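 Further: fitted both ways so gain or loss versus DMSO counts.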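 On AC50: light microscopy image of cell morphology used as background control.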 The conditions noted are these: primary human endothelial cells (HUVEC). The procedure, abridged:
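Endothelial cells from human umbilical vein were treated with test chemicals for 24 h and inspected by light microscopy for changes in cell conformation.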

Read-out in assay [5]: Pselectin, SELP (gene 6403)
Description: BSK_4H_Pselectin: BioMAP Diversity Plus: 4H Assay for Pselectin Biomarker Activity (AID 2283026). The conditions noted are these: primary human endothelial cells (HUVEC); actives raise or lower the signal. The procedure, abridged:
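Human vascular endothelium from umbilical vein; P-selectin measured by ELISA at 24 h post-dose, with cytotoxicity checked by sulforhodamine B total-protein staining in parallel cultures (0.1% SRB after 10% TCA fixation, read at 560 nm).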

Assay [6] can be described thus: BSK_4H_SRB: Viability Assessment in the BioMAP Diversity Plus: 4H Assay (AID 2283027).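 Further: cells exposed to compound for 24 h before staining.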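 On AC50: curves fitted both ways versus DMSO so AC50 may be loss or gain.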 The following applies: primary human endothelial cells (HUVEC). The procedure, abridged:
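Human umbilical vein endothelial cells were dosed with chemical and, after 24 h, fixed with 10% TCA, stained with 0.1% sulforhodamine B, and read at 560 nm to give total protein as a cytotoxicity measure. Bidirectional fitting relative to DMSO control.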

Assay [7] in a line: BSK_BE3C_SRB: Viability Assessment in the BioMAP Diversity Plus: BE3C Assay (AID 2283028). The conditions noted are these: primary human bronchial epithelial cells. The essentials: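 Human bronchial epithelial primary cells in confluent culture, 24 h after chemical dosing; total protein by 0.1% SRB staining after 10% TCA fixation, read at 560 nm. Bidirectional fitting versus DMSO baseline.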

Read-out in assay [8]: Thrombomodulin, THBD (gene 7056)
The assay can be described thus: BSK_3C_Thrombomodulin: BioMAP Diversity Plus: 3C Assay for Thrombomodulin Biomarker Activity (AID 2283029). The conditions noted are these: primary human endothelial cells (HUVEC); actives raise or lower the signal. The procedure, abridged: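 Thrombomodulin ELISA, human primary HUVEC, 24 h post-dose; data fitted in both directions relative to DMSO.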

Read-out in assay [9]: Urokinase-type plasminogen activator receptor (uPAR), PLAUR (gene 5329)
The assay can be described thus: BSK_4H_uPAR: BioMAP Diversity Plus: 4H Assay for Urokinase-type plasminogen activator receptor (uPAR) Biomarker Activity (AID 2283030). The conditions noted are these: primary human endothelial cells (HUVEC); actives raise or lower the signal. The procedure, abridged: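 Human umbilical vein endothelial cells in the 4H system, 24 h after chemical dosing. Cell-surface uPAR measured by ELISA, fitted in both directions versus DMSO; cytotoxicity checked by SRB total protein in parallel cultures.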

Read-out in assay [10]: Vascular endothelial growth factor receptor 2 (Homo sapiens) (UniProt P35968)
The assay can be described thus: BSK_4H_VEGFRII: BioMAP Diversity Plus: 4H Assay for Vascular endothelial growth factor receptor 2 (VEGFR2) Biomarker Activity (AID 2283031).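 On AC50: cell-surface VEGFR2 protein level quantified by ELISA.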 The following applies: primary human endothelial cells (HUVEC); actives raise or lower the signal. The essentials:
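Primary human umbilical vein endothelial cells (4H system), 24 h exposure; cell-surface VEGFR2 measured by ELISA. Bidirectional fitting versus DMSO; cytotoxicity checked in parallel by SRB total-protein staining.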

Read-out in assay [11]: Human Leukocyte Antigen - DR isotype (HLADR), HLA-DRA (gene 3122)
The assay can be described thus: BSK_BE3C_HLADR: BioMAP Diversity Plus: BE3C Assay for Human Leukocyte Antigen - DR isotype (HLADR) Biomarker Activity (AID 2283032). The following applies: primary human bronchial epithelial cells; actives raise or lower the signal. The essentials: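 Signal came from an ELISA for HLA-DR in human bronchial epithelial primary cells harvested 24 h after treatment; gain- and loss-of-signal fitting used DMSO controls as reference.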

Read-out in assay [12]: Vascular cell adhesion molecule 1 (VCAM1), VCAM1 (gene 7412)
The assay can be described thus: BSK_4H_VCAM1: BioMAP Diversity Plus: 4H Assay for Vascular cell adhesion molecule 1 (VCAM1) Biomarker Activity (AID 2283033).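 On outcome: cell-surface VCAM-1 protein measured by ELISA.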 The following applies: primary human endothelial cells (HUVEC); actives raise or lower the signal. The essentials:
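Endpoint derived from bidirectional fitting against DMSO controls of VCAM-1 ELISA signal in umbilical vein endothelial cells sampled at 24 h following treatment.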

Read-out in assay [13]: Interferon-gamma inducible Protein 10 (IP10), CXCL10 (gene 3627)
The assay can be described thus: BSK_BE3C_IP10: BioMAP Diversity Plus: BE3C Assay for Interferon-gamma inducible Protein 10 (IP10) Biomarker Activity (AID 2283034). The following applies: primary human bronchial epithelial cells; actives raise or lower the signal. The essentials:
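Using primary human bronchial epithelial cultures, the assay captures IP-10 by ELISA one day (24 h) after exposure. Parallel SRB staining of total protein flags overt cytotoxicity. Fits run bidirectionally relative to DMSO.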

Read-out in assay [14]: Monokine induced gamma interferon (MIG), CXCL9 (gene 4283)
Description: BSK_BE3C_MIG: BioMAP Diversity Plus: BE3C Assay for Monokine induced gamma interferon (MIG) Biomarker Activity (AID 2283035). The conditions noted are these: primary human bronchial epithelial cells; actives raise or lower the signal. The essentials: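 ELISA read-out of MIG in human lung bronchial epithelial primary cultures, 24 h post-dosing. Bidirectional curve fit vs DMSO baseline.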

Read-out in assay [15]: Transforming growth factor beta 1 (TGFb1), TGFB1 (gene 7040)
Description: BSK_BE3C_TGFb1: BioMAP Diversity Plus: BE3C Assay for Transforming growth factor beta 1 (TGFb1) Biomarker Activity (AID 2283036;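 further: TGF-b1 protein level measured by ELISA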). The conditions noted are these: primary human bronchial epithelial cells; actives raise or lower the signal. The essentials: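 In this human primary bronchial epithelial system, an ELISA quantified TGF-b1 one day after dosing. Endpoint changes in either direction were fitted relative to DMSO.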

Read-out in assay [16]: Plasminogen activator inhibitor-1 (PAI1), SERPINE1 (gene 5054)
Description: BSK_BE3C_PAI1: BioMAP Diversity Plus: BE3C Assay for Plasminogen activator inhibitor-1 (PAI1) Biomarker Activity (AID 2283037). The following applies: primary human bronchial epithelial cells; actives raise or lower the signal. The essentials: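 PAI-1 biomarker levels in treated human bronchial epithelial cells are determined by ELISA at 24 h. Both increases and decreases relative to DMSO are fitted.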

Read-out in assay [17]: urokinase plasminogen activator (uPA), PLAU (gene 5328)
Description: BSK_BE3C_uPA: BioMAP Diversity Plus: BE3C Assay for urokinase plasminogen activator (uPA) Biomarker Activity (AID 2283038).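 Further: uPA protein level quantified by ELISA in cell cultures; uPA read one day after compound addition.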 The following applies: primary human bronchial epithelial cells; actives raise or lower the signal. The essentials:
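Primary human bronchial epithelial cells, uPA measured by ELISA 24 h after dosing. Bidirectional change relative to DMSO; cytotoxicity checked in parallel cultures by sulforhodamine B total-protein staining.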

Read-out in assay [18]: Urokinase-type plasminogen activator receptor (uPAR), PLAUR (gene 5329)
Description: BSK_BE3C_uPAR: BioMAP Diversity Plus: BE3C Assay for Urokinase-type plasminogen activator receptor (uPAR) Biomarker Activity (AID 2283039).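 On outcome: cells exposed to compound for one day before measurement.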 The following applies: primary human bronchial epithelial cells; actives raise or lower the signal. The procedure, abridged: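 A uPAR ELISA serves as the readout, taken 24 h after treating primary human bronchial epithelial cells. Responses in either direction are fitted against DMSO, which defines baseline activity.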

Read-out in assay [19]: Interleukin-6 (IL6), IL6 (gene 3569)
Description: BSK_CASM3C_IL6: BioMAP Diversity Plus: CASM3C Assay for Interleukin-6 (IL6) Biomarker Activity for (AID 2283040). The following applies: primary human coronary artery smooth muscle cells; actives raise or lower the signal.

Read-out in assay [20]: Tissue plasminogen activator (tPA), PLAT (gene 5327)
The assay can be described thus: BSK_BE3C_tPA: BioMAP Diversity Plus: BE3C Assay for Tissue plasminogen activator (tPA) Biomarker Activity (AID 2283041).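 On outcome: tPA level quantified by ELISA one day after compound addition.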 The following applies: primary human bronchial epithelial cells; actives raise or lower the signal. The procedure, abridged:
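Bidirectional curve fitting relative to DMSO defined activity, with tPA detected by ELISA in chemically treated human bronchial epithelial primary cells at 24 hours.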

human Vitamin D Receptor (VDR), VDR (gene 7421), sequence (P11473 whole entry, looked up, the tested form may be a part): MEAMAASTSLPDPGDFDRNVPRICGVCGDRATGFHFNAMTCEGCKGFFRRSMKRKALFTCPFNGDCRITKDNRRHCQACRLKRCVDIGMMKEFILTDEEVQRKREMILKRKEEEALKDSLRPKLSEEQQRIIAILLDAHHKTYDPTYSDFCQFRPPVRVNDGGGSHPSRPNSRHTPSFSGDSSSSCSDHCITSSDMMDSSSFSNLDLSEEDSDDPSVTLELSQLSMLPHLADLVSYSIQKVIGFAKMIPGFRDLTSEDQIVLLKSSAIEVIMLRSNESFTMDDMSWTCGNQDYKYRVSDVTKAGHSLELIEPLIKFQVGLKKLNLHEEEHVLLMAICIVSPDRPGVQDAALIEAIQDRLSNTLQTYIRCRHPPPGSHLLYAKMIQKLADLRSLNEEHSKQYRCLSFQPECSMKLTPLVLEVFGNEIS

As to `COC(=O)c1ccccc1S(=O)(=O)NC(=O)Nc1nc(OC(F)F)cc(OC(F)F)n1`, the compound was classed as inactive in assay [1], in [2], in [3], in [4], in assay [5] and in assay [6]. For the same compound, the outcome in assay [7], in assay [8], in assay [9], in assay [10], in [11] and in [12] was inactive. The outcome in [13], in assay [14], in assay [15], in [16], in [17] and in assay [18] was inactive. In addition, the result in [19] and in [20] was inactive.
The AC50 is the midpoint of the concentration-response curve, whichever way the signal moves. For the compound `CCCCCCC(C)OC(=O)COc1nc(F)c(Cl)c(N)c1Cl` (centres undefined), the compound was classed as inactive in assay [1], in assay [3], in assay [7], in assay [11], in [13] and in assay [14]. In addition, the result in assay [15], in assay [16], in assay [17], in assay [18], in assay [19] and in assay [20] was inactive. The AC50 in assay [2] was 30.1 µM (active); in assay [4] it was 29.4 µM (active); in [5], 30.8 µM (active); in assay [6], 34.5 µM (active); in assay [9] it was 31.2 µM (active); in assay [10], 31.9 µM (active). For the same compound, the AC50 in assay [12] is 39 µM (active).
Regarding `CCOC(=O)[C@H](C)Oc1ccc(Oc2nc3ccc(Cl)cc3o2)cc1`, the compound was classed as inactive in assay [1], in assay [2], in [3], in [4], in [5] and in assay [6]. Moreover, the result in assay [7], in assay [8], in assay [9], in [10], in assay [11] and in assay [12] was inactive. Also, the result in assay [13], in assay [14], in assay [15], in assay [17], in assay [18] and in [19] was inactive. In addition, the result in assay [20] was inactive. In assay [16], the AC50 is 3.97 µM (active).
With `CC(=O)[C@H]1CC[C@H]2[C@@H]3CCC4=CC(=O)CC[C@]4(C)[C@H]3CC[C@]12C`, the result in assay [1], in assay [6], in [7], in [8], in assay [11] and in assay [13] was inactive. The outcome in assay [14], in assay [15], in assay [16], in assay [17], in assay [18] and in [19] was inactive. For the same compound, the result in assay [20] was inactive. In addition, the AC50 in assay [2] was 6.1 µM (active); in assay [3] it was 7.49 µM (active); in assay [4], 9.8 µM (active); in assay [5], 31.9 µM (active); in assay [9], 10 µM (active).
In the case of `CCOC(=O)COc1cc(-n2ncc(C(F)(F)F)c(C)c2=O)c(F)cc1Cl`, the result in assay [1], in [2], in assay [3], in assay [4], in assay [5] and in assay [6] was inactive. Further, the result in [7], in assay [8], in [9], in assay [10], in assay [11] and in [12] was inactive. Further, the result in assay [13], in [14], in assay [15], in assay [17], in assay [19] and in assay [20] was inactive. Moreover, the AC50 in assay [18] is 0.459 µM (active).
Regarding `N[C@@H](Cc1cc(I)c(Oc2ccc(O)c(I)c2)c(I)c1)C(=O)O`, the outcome in [1], in assay [2], in assay [4], in assay [5], in assay [6] and in [7] was inactive. Besides, the outcome in assay [8], in assay [9], in assay [10], in assay [11], in [12] and in [14] was inactive. The outcome in assay [15], in assay [17], in [18] and in [19] was inactive. Moreover, the AC50 is 3.8 µM (active) in [3], 21.3 µM (active) in assay [13] and 16 µM (active) in [20].
Take `C#C[C@]1(O)CC[C@H]2[C@@H]3CCC4=CC(=O)CC[C@@H]4[C@H]3CC[C@@]21CC`: the outcome in assay [1], in assay [2], in [4], in assay [5], in assay [6] and in assay [7] was inactive. Besides, the outcome in [8], in [9], in assay [10], in assay [11], in assay [12] and in assay [13] was inactive. In addition, the outcome in assay [14], in [15], in [17], in assay [18], in assay [19] and in assay [20] was inactive. The AC50 in [3] was 3.16 µM (active).
